# According to the supplement of paper PMC9402605:
# ± gives the standard deviation of the averaged measurements.
# System: Caenorhabditis elegans N2
# Experiment: egg-laying rate relative to DMSO control (M9 buffer background) (fraction of control); higher = more egg-laying
# Settings: 60 µM, 1 h
# Description: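 About 20 young-adult wild-type C. elegans (N2) per well in 96-well plates were exposed to 60 uM compound for 1 h at room temperature, either in M9 buffer (to find stimulators) or in 12.3 mM serotonin + 7.7 mM nicotine (NS, to find inhibitors). Eggs per worm per hour were counted by automated imaging and normalised to the mean of proximal DMSO control wells. Values average the primary screen and two retests of the worm-active (wactive) Egl modulators.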
row,SMILES,egg-laying rate
1,O=[N+]([O-])c1ccc(CSc2ccc(Cl)cc2)cc1 [wact-3],2.13 ± 0.22
2,O=C(Nc1ccc(I)cc1)c1ccco1 [wact-27],3.06 ± 1.5
3,Brc1cccc(-c2cn3ccccc3n2)c1 [wact-435],0.576 ± 0.34
4,CCOc1ccc(C(=O)c2cccs2)cc1 [wact-471],2.49 ± 2.2
5,O=C1CC(N2CCN(c3ccc([N+](=O)[O-])cc3)CC2)C(=O)N1c1ccccc1F (stereo not given) [wact-56],2.24 ± 0.45
6,CCc1ccc(-c2cn3ccsc3n2)cc1 [wact-434],1.53 ± 0.93
7,c1csc(-c2cnc3ccccc3n2)c1 [wact-21],4.69 ± 1.8
8,O=[N+]([O-])c1ccc(-n2ccc3ccccc32)cc1 [wact-213],2.13 ± 1.5
9,Clc1ccc(-c2cn3ccsc3n2)cc1 [wact-1],1.94 ± 0.54
10,CCCCOC(=O)Nc1ccc([N+](=O)[O-])cc1 [wact-419],2.9 ± 0.58
11,Cc1ccccc1C(=O)NCCSC1CCCCC1 [wact-494],1.03 ± 0.24
12,COc1ccc(C=Cc2ccccn2)cc1 [wact-622],1.19 ± 0.28
13,Fc1ccc(-c2cn3ccsc3n2)cc1 [wact-433],3.02 ± 1.1
14,O=[N+]([O-])c1ccc(N2CCN(CC3CC=CCC3)CC2)cc1 (stereo not given) [wact-47],10.6 ± 6.3
15,O=[N+]([O-])c1ccc(N2CCN(CC3CC4C=CC3C4)CC2)cc1 (stereo not given) [wact-46],11 ± 6.7
16,Cc1ccc(-c2cnc(-c3ccncc3)o2)cc1 [wact-23],3.94 ± 1.5
17,Cc1ccccc1C(=O)NCCc1ccccc1 [wact-406],0.741 ± 0.36
18,c1ccc(CSc2nnc(-c3ccccc3)o2)cc1 [wact-38],8.44 ± 0.94
19,Cc1ccn2cc(-c3ccc(F)cc3)nc2c1 [wact-436],1.94 ± 0.73
20,CCSc1nnc(-c2ccc(Cl)cc2Cl)o1 [wact-4],4.56 ± 1.9
21,O=[N+]([O-])c1ccc(N2CCc3ccccc3C2)nc1 [wact-421],1.83 ± 0.59
22,CCC1CCC(N2CCN(c3ccc([N+](=O)[O-])cc3)CC2)CC1 (stereo not given) [wact-6],7.85 ± 2.4
23,O=C(Nc1cccc(Cl)c1)N1CCN(c2ccc([N+](=O)[O-])cc2)CC1 [wact-31],2.02 ± 0.75
24,O=[N+]([O-])c1ccc(N2CCN(CC3CCCCC3)CC2)cc1 [wact-45],4.22 ± 1.8
25,Ic1cccc(-c2nnc(-c3ccccc3)o2)c1 [wact-51],2.92 ± 1.6
